NALP3 yeast inh: NALP3 inhibition in yeast; Yeast reconstituted NLRP3/ASC/caspase-1, beta-gal luminescence, 24 h; inhibition, % at 10 µM; 330,000 compounds, 0.39% hits; AID 2825;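 active means inhibition of 50% or more; inactive means inhibition below 50%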;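 further: plate controls were induced DMSO wells for no effect and uninduced yeast grown without galactose for full effect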
tim23-1 inh: inhibits growth of tim23-1 mutant yeast | 330,000 compounds, 1.3% hits | AID 463212 | inhibition, % at 20 µM | S. cerevisiae tim23-1 growth, BacTiter-Glo luminescence, 24 h;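 active means growth inhibition of the mutant yeast at or above 50%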;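 further: temperature-sensitive mutant grown at 25 °C; plate controls were DMSO-treated mutant yeast for no effect and medium wells lacking yeast for full effect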
SKKanGAS inh: inhibitors of SKKanGAS S. pyogenes growth in kanamycin (SK-promoter or general growth effect) | BacTiter-Glo, 6 h | inhibition, % at 7.5 µM | 300,000 compounds, 1.3% hits | AID 1662;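 active means mean replicate score, as percent of positive control median, at least 50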;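 further: strain carries kanamycin resistance gene driven by streptokinase promoter and grows in 40 µg/ml kanamycin; loss of luminescence reflects streptokinase promoter inhibition or plain growth inhibition; 0% = median of DMSO wells and 100% = positive control at its reference dose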
TIM10 inh: TIM10 yeast growth inhibition; S. cerevisiae TIM10 strain growth, BacTiter-Glo luminescence, 24 h; inhibition, % at 10 µM; 330,000 compounds, 1.4% hits;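 active means inhibition of 40% or more at the single tested concentration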;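 further: wild-type TIM10 isogenic control strain grown at permissive 25 °C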
tim10-1 inh: growth inhibitors of tim10-1 mutant yeast | S. cerevisiae tim10-1 ts strain growth, BacTiter-Glo, 24 h | inhibition, % at 20 µM | 330,000 compounds, 2.2% hits;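 active means inhibition of at least 40%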;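 further: mutant grown at 25 °C; 0% = DMSO wells with yeast and 100% = wells holding no yeast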
tim10-1 confirm: tim10-1 yeast growth inhibition, confirmed; shares compounds with tim10-1 inh; S. cerevisiae tim10-1 ts strain growth, BacTiter-Glo, 24 h; inhibition, % at 20 µM; 7,400 compounds, 56% hits; AID 463213;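 active means inhibition of yeast growth at or above a set limit in either of two repeat tests at 20 µM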;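 further: tim10-1 mutant grown at permissive 25 °C to find synthetic lethal compounds; 0% = DMSO yeast wells and 100% = medium wells without yeast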
TIM10 conf: TIM10 yeast growth inhibition, confirmed | S. cerevisiae tim10 strain growth, BacTiter-Glo luminescence, 24 h | 4,600 compounds, 63% hits | inhibition, % at 10 µM | shares compounds with TIM10 inh;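 active means inhibition of yeast growth at or above a set limit in either of two replicates at 10 µM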;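 further: this counterscreen used the strain with wild-type TIM10; 0% = yeast with DMSO and 100% = medium wells lacking yeast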
* hit, by the source's call; nt = no result given. The list is not random: actives were taken first. Their share in the collection is about 4.6%.

SMILES	NALP3 yeast inh	tim23-1 inh	SKKanGAS inh	TIM10 inh	tim10-1 inh	tim10-1 confirm	TIM10 conf
O=C(NC(=S)Nc1ccccc1N1CCOCC1)c1cccc([N+](=O)[O-])c1	15.7	41.3	4.0	43.9*	44.0*	34.8*	42.9*
CN(C)c1ccc(Nc2nc(N)c3ccccc3n2)cc1	18.9	43.3	36.9	44.4*	55.4*	50.0*	35.8*
Cc1cccn2c(=O)c3cc(C(=O)NC4CCCCC4)c(=N)n(Cc4ccc(F)cc4)c3nc12	6.9	21.4	-4.2	5.0	42.0*	-8.9	nt
CC(C)C(NC(=O)/C(=C/c1ccco1)NC(=O)c1ccc(Br)o1)C(=O)O (configuration not stated)	21.2	5.8	0.4	-14.4	11.0	nt	nt
COc1cccc(CNC(=O)COc2ccc(C(=O)c3ccccc3)cc2)c1	7.9	19.4	-6.1	21.7	11.6	nt	nt
CCOC(=O)C1CCN(C(=O)c2sc3nc(-c4ccccc4)cn3c2C)CC1	0.3	41.3	-1.9	57.4*	66.0*	60.5*	51.8*
CC(C)(C)OC(=O)CC1(C#N)c2ccccc2C(Br)=CN1C(=O)c1ccccc1 (configuration not stated)	6.3	21.7	8.3	21.5	17.7	nt	nt
COc1cc2c(cc1OC)C(c1ccc(-c3cc(Cl)ccc3Cl)o1)=NCC2	8.3	-2.4	28.8	45.1*	45.8*	43.5*	45.5*
CC(C)N1CCC2(CC1)N=C(c1ccc3c(c1)OCO3)CC(c1cc(Cl)ccc1O)N2 (configuration not stated)	40.0	41.8	-12.6	50.6*	52.6*	45.0*	50.8*
CCCCNC(=S)N1CCn2cccc2C1c1ccccc1 (configuration not stated)	15.6	3.7	-0.3	12.7	14.4	nt	nt
Cc1cc(C)c2c(-n3cccc3)c(C(=O)NNS(=O)(=O)c3ccc(Br)cc3)sc2n1	-0.8	48.9	59.4*	40.8*	40.7*	43.6*	21.1
N#Cc1ccc(CN2CCN(C(=O)c3ccc(S(=O)(=O)NCc4ccco4)cc3)CC2)cc1	8.0	13.5	nt	7.4	6.5	nt	nt
COc1ccc(S(=O)(=O)N2CCN(C(=O)c3cccc(Cl)c3)CC2)cc1	15.9	41.0	-2.9	20.3	56.3*	26.8	nt
Cc1ccc(NC(=O)CC2SC(=O)N(c3ccccc3)C2=O)cc1 (configuration not stated)	1.2	46.1	-1.8	41.1*	49.0*	41.5*	-8.9
CC1=C(C(=O)Nc2ccc(C(=O)NCCCN3CCCCC3)cc2)SCCO1	8.4	13.3	27.2	-6.1	18.1	nt	nt
CN1CCN(C(c2ccccc2)c2ccccc2)CC1	-44.0	-4.4	nt	11.4	4.6	nt	nt
C[C@@H]1CC=C[C@@H]2[C@H]1C(=O)N(Cc1ccccc1)[C@H]2c1cccc(Br)c1	nt	43.8	nt	6.6	25.9	nt	nt
COc1cccc(/C=C/C(=O)OCC(=O)c2c(N)n(C)c(=O)n(C)c2=O)c1	0.9	1.2	nt	4.3	19.7	nt	nt
CC1CC1C(=O)OCC(=O)Nc1cccc([N+](=O)[O-])c1 (configuration not stated)	17.1	11.1	-7.6	6.6	11.7	nt	nt
Cc1ccc(N2C(=O)CC(Sc3ccccc3C(=O)O)C2=O)cc1C (configuration not stated)	21.3	28.2	-4.7	43.1*	41.9*	47.2*	39.8*
O=C(c1ccco1)N1N=C2CCCCCC2C1(O)C(F)(F)F (configuration not stated)	4.1	19.5	-5.3	6.2	20.8	nt	nt
COC(=O)C1CCN(C(=O)c2sc3nc(-c4ccc(F)cc4)cn3c2C)CC1	3.6	39.8	nt	54.9*	69.7*	64.1*	34.6*
Cc1nnc(NC(=O)C2COc3ccccc3O2)s1 (configuration not stated)	-3.6	10.3	-0.4	3.8	4.9	nt	nt
CCCN(C(=O)CSc1ncccn1)C1CCS(=O)(=O)C1 (configuration not stated)	19.7	-8.3	nt	-15.0	-9.1	nt	nt
O=C(Cc1cccs1)Nc1nc(-c2ccc(F)cc2F)cs1	36.6	41.0	8.6	52.4*	41.0*	34.5*	41.3*
CCCOc1ccc(C(=O)Nc2ccc(Cl)cn2)cc1	35.6	5.7	-17.6	-14.2	-6.5	nt	nt
CCCC(=O)N1CC(=O)Nc2ccc(C)cc2C1c1ccccc1 (configuration not stated)	-9.8	19.6	6.7	23.0	27.0	nt	nt
O=C(Nc1ccccc1N1CCOCC1)c1ccc([N+](=O)[O-])s1	8.4	14.2	nt	61.4*	65.7*	71.6*	84.1*
O=C(CCNc1ccc(Cc2ccncc2)cc1)c1ccc([N+](=O)[O-])cc1	12.5	40.2	0.4	62.0*	49.3*	37.2*	41.2*
O=C1N/C(=C\c2ccc(O)cc2)C(=O)c2ccccc21	7.2	40.1	-5.4	47.8*	54.9*	42.0*	35.5*

Assay outcomes deposited in PubChem BioAssay by several laboratories.
